Results filed as inconclusive are left out. Activity calls are given as the source filed them. Unless noted, the call rests on the fitted dose curve; in most records, active means well fitted curve in either direction with a large enough effect (not every such curve was filed as active); inconclusive means small, poorly fitted or top-dose-only effect, or another doubt; inactive means flat fitted curve, though single readings scatter.
Assays:
[1] = AP1 Signaling Pathway (AID 357);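 further: ME-180 reporter cells stimulated with EGF at its EC50 level; on the % scale 0 is the no-effect control and ±100 the full control effect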
Summary of the method: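 First, ME-180 AP-1-bla cells were cultured overnight at 37 °C in low-serum Opti-MEM. Next, titrated compounds with EC50 EGF were incubated 5 hours. Finally, CCF4 was added for 2.5 hours and the 460/530 nm ratio recorded.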

[2] = molecular target: Cytochrome P450 1A2 (Homo sapiens) (UniProt P05177); test: p450-cyp1a2 (AID 410; calls by dose curve;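 further: -100% = full effect of reference inhibitor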)
Chain of Cytochrome P450 1A2 (Homo sapiens) (P05177 whole entry, looked up): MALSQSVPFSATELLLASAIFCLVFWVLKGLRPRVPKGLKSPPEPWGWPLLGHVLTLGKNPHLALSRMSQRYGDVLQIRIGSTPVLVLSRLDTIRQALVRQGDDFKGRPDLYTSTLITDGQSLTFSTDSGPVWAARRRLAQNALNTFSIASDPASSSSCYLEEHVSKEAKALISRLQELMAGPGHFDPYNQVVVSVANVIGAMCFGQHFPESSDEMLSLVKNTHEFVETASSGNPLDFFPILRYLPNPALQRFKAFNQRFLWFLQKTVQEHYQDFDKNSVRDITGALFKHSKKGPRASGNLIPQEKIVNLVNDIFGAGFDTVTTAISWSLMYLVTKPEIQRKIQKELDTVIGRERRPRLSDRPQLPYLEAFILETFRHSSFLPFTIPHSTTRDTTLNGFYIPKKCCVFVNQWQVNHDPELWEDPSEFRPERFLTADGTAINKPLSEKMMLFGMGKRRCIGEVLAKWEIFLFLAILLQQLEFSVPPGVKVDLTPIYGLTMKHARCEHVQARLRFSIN
Summary of the method: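 20nM CYP1A2, 100uM Luciferin-ME (=Km), 100mM KPO4; cpd 10 min RT; +NADPH regen, 60 min RT; stop/detect 20 min; luminescence. Normalized to furafylline 57 uM = full inhibition.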

[3] = NFAT Signaling Pathway (AID 444); conditions: Jurkat NFAT-bla M1, carbachol, beta-lactamase ratio, 5 h;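 further: carbachol stimulus at about its EC50 of 1 µM final; on the % scale 0 is the no-effect control and ±100 the full control effect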
Summary of the method: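 Read-out: CCF4 FRET ratio (460 nm/530 nm) after 1 h RT dye loading, used for %activity and AC50 from titration series. Cells: Jurkat NFAT-β-lactamase/M1 line, treated with compound plus 1 uM carbachol for 5 h, 37 °C.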

[4] = Stat Signaling Pathway (AID 446);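 further: ME-180 cervical cancer cells given 40 pM IL-6 alongside compound; SIE-controlled beta-lactamase reporter measured as 460/530 nm FRET emission ratio; on the % scale 0 is the no-effect control and ±100 the full control effect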
Summary of the method: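 Normalization used AC90 stimulation (300 pM IL-6) and AC90 inhibition (125 nM pan-JAK inhibitor at 40 pM IL-6). The underlying signal is SIE-driven beta-lactamase in ME-180 cells after 5 h IL-6 exposure with compound.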

[5] = molecular target: Glucocorticoid receptor (Homo sapiens) (UniProt P04150); test: GR-GFP Redistribution (AID 450;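 active means compounds whose dose series gives a full or clear partial fitted curve of increased nuclear translocation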; further: potency means the concentration at half of the fitted maximal effect); conditions: U2OS GR-GFP nuclear translocation, laser cytometry, 2 h
Chain of Glucocorticoid receptor (Homo sapiens) (P04150 whole entry, looked up, the tested form may be a part): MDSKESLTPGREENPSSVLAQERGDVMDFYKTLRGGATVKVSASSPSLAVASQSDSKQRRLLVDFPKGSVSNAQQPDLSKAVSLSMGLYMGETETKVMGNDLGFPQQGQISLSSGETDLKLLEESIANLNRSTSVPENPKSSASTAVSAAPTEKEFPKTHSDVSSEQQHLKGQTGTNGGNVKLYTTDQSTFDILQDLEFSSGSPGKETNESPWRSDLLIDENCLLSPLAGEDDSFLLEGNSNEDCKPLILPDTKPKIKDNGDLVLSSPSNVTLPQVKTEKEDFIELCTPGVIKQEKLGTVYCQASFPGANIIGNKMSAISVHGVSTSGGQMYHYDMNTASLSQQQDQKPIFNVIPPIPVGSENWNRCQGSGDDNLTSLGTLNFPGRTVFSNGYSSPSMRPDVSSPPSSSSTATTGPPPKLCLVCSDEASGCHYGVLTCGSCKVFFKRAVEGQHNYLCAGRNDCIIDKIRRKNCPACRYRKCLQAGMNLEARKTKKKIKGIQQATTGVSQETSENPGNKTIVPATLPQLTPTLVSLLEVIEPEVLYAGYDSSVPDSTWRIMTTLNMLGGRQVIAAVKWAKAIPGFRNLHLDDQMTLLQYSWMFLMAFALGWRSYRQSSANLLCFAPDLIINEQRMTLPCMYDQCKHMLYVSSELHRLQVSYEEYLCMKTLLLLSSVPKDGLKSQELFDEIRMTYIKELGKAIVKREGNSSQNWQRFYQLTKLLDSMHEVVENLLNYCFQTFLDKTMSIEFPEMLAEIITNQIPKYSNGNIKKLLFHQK

[6] = molecular target: Glucocorticoid receptor (Homo sapiens) (UniProt P04150); test: GR-EFC Redistribution (AID 451; calls by dose curve; further: potency means the concentration at half of the fitted maximal effect); conditions: CHO-K1 GR-EFC translocation, beta-gal luminescence, 2 h
Summary of the method: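 Translocation of GR-ED fusion to nuclear EA restores b-gal, read by luminescence after 1 h room-temperature detection. Engineered CHO-K1 biosensor cells, 1,000/well, exposed 2 h at 37 C to titrations up to 46 uM final.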

[7] = molecular target: Mitogen-activated protein kinase 10 (Mus musculus) (UniProt Q61831); test: JNK3 AlphaScreen Assay (AID 530);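 further: kinase came from lysate of stimulated human HepG2 cells; signal reports phosphorylation of biotinylated GST-cJun 1-79 at Ser73 with 10 µM ATP; on the % scale 0 is the no-effect control and ±100 the full control effect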
Summary of the method: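 Kinase buffer: 20 mM Tris-HCl pH 7.6, 10 mM MgCl2, 1 mM DTT, 0.1 mM Na3VO4, 0.01% Tween-20; ATP 10 uM. Substrate biotin-GST-cJun(1-79), enzyme from activated HepG2 lysates. Detection by Ser73 phospho-antibody AlphaScreen.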

[8] = molecular target: 3',5'-cyclic-AMP phosphodiesterase 4B (Homo sapiens) (UniProt Q07343); test: qHTS Assay for Inhibitors of PDE-IV (AID 607; active means well fitted activation curve with a large enough effect in the main read-out, with a control signal flat, not every such curve was filed as active; further: % of control where 0% means no effect)
Chain of 3',5'-cyclic-AMP phosphodiesterase 4B (Homo sapiens) (Q07343 whole entry, looked up): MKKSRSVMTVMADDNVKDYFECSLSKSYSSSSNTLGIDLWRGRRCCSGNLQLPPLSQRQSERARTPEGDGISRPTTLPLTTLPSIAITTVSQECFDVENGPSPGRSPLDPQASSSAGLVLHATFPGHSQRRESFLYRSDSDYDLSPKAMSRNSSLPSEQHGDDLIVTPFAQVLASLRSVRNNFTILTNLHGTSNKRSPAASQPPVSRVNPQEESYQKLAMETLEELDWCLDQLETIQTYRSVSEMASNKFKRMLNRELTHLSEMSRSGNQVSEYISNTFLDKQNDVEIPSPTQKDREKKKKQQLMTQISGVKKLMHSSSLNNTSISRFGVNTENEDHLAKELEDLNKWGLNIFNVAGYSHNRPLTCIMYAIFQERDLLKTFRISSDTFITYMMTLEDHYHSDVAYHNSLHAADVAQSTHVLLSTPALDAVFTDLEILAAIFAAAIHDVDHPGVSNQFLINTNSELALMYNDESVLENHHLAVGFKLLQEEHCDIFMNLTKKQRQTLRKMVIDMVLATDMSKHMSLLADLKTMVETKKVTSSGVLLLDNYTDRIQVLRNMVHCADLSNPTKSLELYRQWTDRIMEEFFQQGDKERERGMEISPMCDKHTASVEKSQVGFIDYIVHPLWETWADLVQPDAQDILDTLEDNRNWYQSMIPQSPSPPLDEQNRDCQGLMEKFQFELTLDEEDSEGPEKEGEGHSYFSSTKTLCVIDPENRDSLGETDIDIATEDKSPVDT
Summary of the method: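 HEK293 ACTOne cells with CNG channel (1000/well), endogenous PDE4; membrane potential dye, compounds up to 22.9 uM final. Fluorescence Ex 535/Em 590; RO 20-1724 (100 uM final) as reference.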

[9] = qHTS Assay for Lipid Storage Modulators (AID 1519; calls by dose curve); conditions: Drosophila S3 cells, BODIPY lipid droplet/cell ratio, laser cytometry, cells loaded with oleic acid; for activity change, negative = inhibition: at 25.7 µM (top of the series)
Summary of the method: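 Cells seeded at 5,000 per well were treated with compounds over a concentration series and loaded with oleic acid (400 uM, as added). Lipid droplet fluorescence (488 nm excitation, 500-530 nm channel) was read by laser-scanning cytometry and normalized to 20 uM Triacsin C.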

[10] = molecular target: Ubiquitin carboxyl-terminal hydrolase 1 (Homo sapiens) (UniProt O94782); test: Inhibitors of USP1/UAF1: Pilot qHTS (AID 504865; active means well fitted inhibition curve with a large enough effect;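 further: rhodamine fluorescence freed from ubiquitin-rhodamine substrate followed over time; top concentration of the series differs between compounds; on the % scale 0 is the no-effect control and ±100 the full control effect; nearly all actives have a fitted effect of over 35% in size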)
Chain of Ubiquitin carboxyl-terminal hydrolase 1 (Homo sapiens) (O94782 whole entry, looked up): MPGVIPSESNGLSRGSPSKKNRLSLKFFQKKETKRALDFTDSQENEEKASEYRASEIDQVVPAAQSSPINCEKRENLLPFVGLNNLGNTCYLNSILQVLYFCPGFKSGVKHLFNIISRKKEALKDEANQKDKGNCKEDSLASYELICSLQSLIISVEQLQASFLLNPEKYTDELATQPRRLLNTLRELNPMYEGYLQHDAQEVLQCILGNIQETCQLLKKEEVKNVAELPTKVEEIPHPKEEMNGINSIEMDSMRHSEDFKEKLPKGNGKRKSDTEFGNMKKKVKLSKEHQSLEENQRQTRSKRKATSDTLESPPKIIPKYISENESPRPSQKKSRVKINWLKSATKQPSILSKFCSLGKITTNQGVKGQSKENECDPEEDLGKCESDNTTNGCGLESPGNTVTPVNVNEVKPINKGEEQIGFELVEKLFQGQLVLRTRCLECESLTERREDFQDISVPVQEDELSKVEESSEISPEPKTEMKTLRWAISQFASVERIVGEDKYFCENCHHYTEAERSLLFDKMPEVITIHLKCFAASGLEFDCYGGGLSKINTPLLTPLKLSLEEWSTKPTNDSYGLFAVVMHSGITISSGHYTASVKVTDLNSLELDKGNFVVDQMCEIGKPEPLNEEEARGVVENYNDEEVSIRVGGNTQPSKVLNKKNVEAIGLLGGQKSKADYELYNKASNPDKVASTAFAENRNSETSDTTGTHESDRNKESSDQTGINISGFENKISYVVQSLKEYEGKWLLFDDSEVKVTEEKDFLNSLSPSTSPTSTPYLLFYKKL
Summary of the method: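 1nM USP1/UAF1 + cpd, 15 min RT; start w/ Ub-Rho 150nM final; kinetic FL 480/540 nm, 6 reads q60 s. Buffer 50mM HEPES pH 7.8, 0.5mM EDTA, 1mM TCEP, 0.01% Tween-20, 0.1 mg/ml BSA.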

[11] = measured here: cell count channel max response
[12] = measured here: lipid channel max response

CN1[C@@H]2CCC[C@H]1CC(=O)C2
outcome [1]: inactive | Potency [2]: inactive | activity change, negative = inhibition ([3]; at 17.2 µM (top of the series)): -4.22% (inactive) | outcome [4]: inactive | Potency [5]: > 20.6 µM (inactive) | Potency [6]: > 20.6 µM (inactive) | outcome [7]: inactive | Potency [8]: inactive | activity change, negative = inhibition [9]: -2.47% (inactive) | max response [9, 11]: -0.588% | max response [9, 12]: -3.94% | Potency [10]: inactive

C=C1[C@@H]2C[C@@]3([C@H]1O)[C@H]1C[C@@H]4[C@@]5(C)CC[C@H](O)[C@]4([C@H]1N(CC)C5)[C@H]3C[C@H]2O
outcome [1]: inactive | Potency [2]: inactive | activity change, negative = inhibition ([3]; at 17.2 µM (top of the series)): -13% (inactive) | outcome [4]: inactive | Potency [5]: > 20.6 µM (inactive) | Potency [6]: > 20.6 µM (inactive) | outcome [7]: inactive | Potency [8]: inactive | activity change, negative = inhibition [9]: -1.27% (inactive) | max response [9, 11]: -11.5% | max response [9, 12]: -13.2%

C[C@@]12CC(=O)[C@H]3[C@@H](CCC4=CC(=O)CC[C@]43C)[C@H]1CCC2=O
outcome [1]: inactive | Potency [2]: inactive | activity change, negative = inhibition ([3]; at 17.2 µM (top of the series)): 2.56% (inactive) | outcome [4]: inactive | Potency [5]: > 20.6 µM (inactive) | Potency [6]: > 20.6 µM (inactive) | outcome [7]: inactive | activity change, negative = inhibition [9]: -2.03% (inactive) | max response [9, 11]: -10.7% | max response [9, 12]: -12.2%

NC[C@H](O)c1ccc(O)cc1
outcome [1]: inactive | Potency [2]: inactive | activity change, negative = inhibition ([3]; at 17.2 µM (top of the series)): 6.46% (inactive) | activity change, negative = inhibition ([3]; at 38 µM (top of the series)): 10.8% (inactive) | outcome [4]: inactive | outcome [7]: inactive | Potency [8]: inactive | activity change, negative = inhibition [9]: -0.0033% (inactive) | max response [9, 11]: 1.62% | max response [9, 12]: 3.81% | Potency [10]: inactive
